Compound activity as filed in PubChem BioAssay.
TDP1 cell noCPT: qHTS for Inhibitors of human tyrosyl-DNA phosphodiesterase 1 (TDP1): qHTS in cells in absence of CPT; Potency, µM (series often up to 46.2 µM), for the others: at the highest dose activity change, negative = growth inhibition, hits mostly inhibitors; hit rate 15% among 420,000; AID 686978, 2013; DT40 Tdp1-/- hTDP1 cells, no CPT, ATP luminescence, 48 h; note: potency is the fitted concentration of half-maximal effect; nearly all actives have a fitted effect of over 55% in size
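Compound effects on proliferation are scored in DT40 Tdp1-/-;hTDP1 cells in the absence of CPT. ATP levels (CellTiter-Glo luminescence) are recorded after a ≥48 hr, 37 °C incubation.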
HT1080 IDH1KD tx: HT-1080 IDH1 knockdown cell toxicity (counter line); HT-1080 IDH1 knockdown viability, ATP luminescence, 48 h; Potency, µM (titrated, usually from 46.1 µM), for inactives: at the top dose activity, negative = toxicity, most hits filed as cytotoxic; hit rate 2% among 360,000; AID 686971;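 note: potency is the fitted concentration of half-maximal effect; 0% = DMSO wells and -100% = cell-free medium wells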
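IDH1KD HT-1080 cells, 750/well, RPMI + 5% FBS; compound pinned after 2 h settling; 48 h, 37 °C; CellTiter-Glo luminescence; % activity normalised to DMSO and no-cell wells; curves fitted, classed by r2 and efficacy.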
HT1080-NT tox: kills 2HG-producing HT-1080-NT fibrosarcoma cells. HT-1080-NT fibrosarcoma viability, CellTiter-Glo ATP luminescence, 48 h. Potency, µM (titrated, usually from 46.1 µM), inactives show at the top dose activity, negative = less viability, most hits filed as cytotoxic. hit rate 1.6% among 360,000. AID 686970;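 note: NT is the 2HG producing partner of a matched IDH1 knockdown line; potency is the fitted concentration of half-maximal effect; 0% = DMSO-treated cells and -100% = media-only wells without cells; nearly all actives have a fitted effect of over 55% in size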
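HT-1080-NT fibrosarcoma cells (2HG-overproducing), 750 cells/well in RPMI with 5% FBS, dosed after 2 h and incubated 48 h at 37C. CellTiter-Glo luminescence normalized to DMSO and no-cell wells; concentration-response curves fitted and classed.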
DT40 TDP1 CPT: DT40-hTDP1 cell growth loss with CPT; chicken DT40 Tdp1-/-;hTDP1 cells + 20 nM CPT, ATP luminescence, 48 h; Potency, µM (highest dose often 46.2 µM), inactives show top-dose activity change, negative = growth inhibition, hits mostly inhibitors; hit rate 12% among 420,000; AID 686979; note: potency is the fitted concentration of half-maximal effect; nearly all actives have a fitted effect of over 55% in size
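Chicken DT40 Tdp1-/- cells complemented with human TDP1, 400 cells/well, exposed to compounds plus 20 nM camptothecin for at least 48 h at 37 C; viability read as ATP content by CellTiter-Glo luminescence.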
IL1B secr inh: blocks inflammasome-driven IL-1 beta release; THP-1 LPS/ATP IL-1B secretion, AlphaLISA, 16 h; stronger effect = lower value; activity change, % at 57.5 µM; hit rate 4.7% among 360,000; AID 743279; in the data active = activity change below about -50%; inconclusive = mostly about -30% to -49%
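THP-1 cells pretreated 1 hr with compounds (up to 57.5 uM final), then stimulated with LPS (250 ng/mL final) plus ATP (1.25 mM final); secreted IL-1B measured by AlphaLISA after 16 hr, decreased signal indicating inhibition.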
* = called active by the depositor; ? = inconclusive; nt = no result given; [ ] = dose if it differs, or a comment. An excerpt weighted towards active compounds, which were near 19% of everything screened. Unless noted, calls come from the whole dose curve; as a rule, active = well fitted curve in the direction sought with a large enough effect; inconclusive = small, poorly fitted or top-dose-only effect, or another doubt; inactive = no such curve, though single readings can be large; an effect the other way counts as inactive or inconclusive. Unless noted, % is set by controls: 0 for no effect and ±100 for the full control effect.

SMILES | TDP1 cell noCPT | HT1080 IDH1KD tx | HT1080-NT tox | DT40 TDP1 CPT | IL1B secr inh
CCOc1ccc(CCNC(=O)CN2N=C(c3ccccc3)CCC2=O)cc1OCC | ? | nt | nt | -21.2% | nt
CC(=O)Nc1ccc(NC(=O)COc2cccc3ccccc23)cc1 | 8.2µM* | -6.9% | -11.5% | 9.2µM* | -2.8
COC(=O)c1cc(C)nc2c1c(C)nn2-c1ccccc1 | -1.2% | 6.3% | 4.8% | -1.0% | 13.3
Cc1ccc(C(=O)Cc2ccccc2)cc1 | 15.2% | 11.9% | 8.7% | 9.1% | -14.0
CCCOc1ccc(-c2nn(-c3ccccc3)cc2/C=C2\SC(N)=NC2=O)cc1C | ? | 8.1% | 12.4% | 16.4µM* | -8.3
CC1=CC(=O)C2(C)C(C)=C(C)C12C (stereo not given) | -19.4% | 8.5% | 4.7% | -9.2% | -8.1
O=C(COc1ccccc1)NCC(c1ccco1)N1CCCCC1 (stereo not given) | ? | 8.5% | 0.5% | 2.5% | -4.0
O=C1C(Cc2ccccc2)Nc2ncnc(N3CCCCC3)c2N1Cc1ccc(Cl)cc1 (stereo not given) | 16.4µM* | -12.9% | -14.4% | ? | -18.8
C=CCN1CC(=O)N2C(c3ccccc3)c3[nH]c4ccccc4c3C[C@H]2C1=O (stereo not given in full) | 18.4µM* | -17.9% | -17.5% | ? | 12.0
O=C(N=C1SC2CS(=O)(=O)CC2N1c1ccccc1Cl)C1CCCO1 (stereo not given) | 7.9% | 19.9% | 1.1% | 8.3% | 13.6
O=C(NN1c2ccccc2CCc2ccccc21)c1ccccc1Br | ? | -19.2% | -0.7% | 20.6µM* | 7.5
O=C(N/N=C/c1ccccc1F)c1ccccc1OCc1ccccc1 | 20.6µM* | -2.4% | -12.7% | ? | 20.9
O=c1nc(N/N=C/C=C/c2ccccc2)cn[nH]1 | 8.2µM* | 26.9% | ? | ? | -2.2
CC(C)NC(=O)C1(C)CCCCN1Cc1ccc(OCc2ccccc2)cc1 (stereo not given) | 1.64µM* | ? | ? | 2.31µM* | 1.7
Nc1[nH]n(-c2ccccc2)c(=O)c1N=Nc1ccc2c(c1)OCCO2 | ? | -12.9% | -16.3% | ? | -73.1*
O=C(COc1ccc(Cl)cc1)Nc1ccc(-c2nc3ccccc3s2)c(O)c1 | 18.4µM* | nt | nt | ? | nt
CCOC(=O)c1ccc(NC(=O)CCC(=O)OC)cc1 | -14.1% | -5.3% | 0.5% | -3.2% | 18.8
Cc1nc(Nc2ccc(Cl)cc2)c2nnn(Cc3ccccc3)c2n1 | ? | -16.2% | -25.2% | ? | -0.6
COc1cc(OC)cc(C2=Cc3ccc(OC)cc3C(CC(C)=O)N2c2ccc(C#CCCO)cc2)c1 (stereo not given) | 20.6µM* | ? | ? | ? | -7.3
COc1ccc(NC(=O)c2c(C)oc3ccc(O)c(CN4CCN(Cc5ccccc5)CC4)c23)cc1Cl | 14.6µM* | nt | nt | 18.4µM* | nt
C[C@H](CO)N1C[C@H](C)[C@@H](CN(C)Cc2ccc(Oc3ccccc3)cc2)Oc2cc(Br)ccc2S1(=O)=O | 11.6µM* | ? | ? | 23.1µM* | -1.9
Cc1[nH]c(C)c(S(=O)(=O)N2CCN(c3ccccc3)CC2)c1C(=O)N1CCCCC1 | -2.7% | -13.8% | -12.0% | -8.3% | -1.5
CC1([N+](=O)[O-])COC2(CCCCC2)OC1 | ? | 2.8% | 16.5% | -4.4% | -6.2
C#C[C@]1(O)CC[C@H]2[C@@H]3CCc4cc(O)ccc4[C@H]3CC[C@@]21C | 15µM* | 20.6µM* | 9.2µM* | ? | 26.2
COc1cccc(OCc2nnc(SCC(=O)NCc3ccco3)n2CCc2ccccc2)c1 | 23.1µM* | -2.0% | -4.4% | 16.4µM* | -12.5
SMILES | TDP1 cell noCPT | HT1080 IDH1KD tx | HT1080-NT tox | DT40 TDP1 CPT | IL1B secr inh
CSc1ccc(CC(=O)N2CCC(n3nccc3NC(=O)C3CC3)CC2)cc1 | 15.8% | ? | 20.1% | -1.2% | 0.0
CC(=O)NC(CCS(C)(=O)=O)C(=O)Nc1cccc(C(C)=O)c1 (stereo not given) | -4.8% | 3.4% | -1.4% | 6.5% | 9.9
CCN(C(=O)c1cc(S(=O)(=O)N2CCCC2)ccc1C)C1CCS(=O)(=O)C1 (stereo not given) | 13.6% | 7.1% | -4.1%[9.24 µM] | 7.3% | 11.3
Cc1ccc(CN2CCC(C(=O)Nc3ccc(Oc4cccnc4)cc3)CC2)cc1 | 16.4µM* | -25.6% | -7.9% | 18.4µM* | 5.5
Oc1cccc2c(NC(=S)Nc3ccc(OC(F)F)cc3)cccc12 | 18.4µM* | -2.9% | -4.1% | -58.5% | 23.3
O=Cc1ccc(OCCOc2ccc([N+](=O)[O-])cc2)cc1 | -16.3% | -1.1% | 2.4% | ? | -0.2
CC(C)(C)c1ccc(C(=O)NCC2CCCN2S(=O)(=O)c2ccccc2)cc1 (stereo not given) | 11.6µM* | -13.9% | ? | 8.2µM* | -56.9*
c1ccc(-c2cccc(-c3ccccn3)n2)nc1 | 3.66µM* | 0.282µM* | ? | 2.06µM* | 47.1
C[C@H](CO)N1C[C@H](C)[C@@H](CN(C)S(=O)(=O)c2ccc(F)cc2)Oc2c(NC(=O)Nc3ccc(C(F)(F)F)cc3)cccc2C1=O | ? | -20.9% | -28.2% | ? | -50.7*
COc1ccccc1N1CCN(C(=O)c2coc(=O)c(Br)c2)CC1 | 7.31µM* | 3.0% | -13.1% | 3.26µM* | 13.7
Cc1ccsc1C(=O)NNC(=O)c1ccncc1 | 1.3% | -12.1% | -1.2% | 0.0% | -16.0
O=S(=O)(Nc1ccc(OC(F)(F)F)cc1)c1ccc(N2CCCCS2(=O)=O)cc1 | 20.6µM* | nt | nt | 20.6µM* | nt
Cc1nnc(N2CCC(C(=O)NC(C)C)CC2)c2nn(-c3ccccc3)c(C)c12 | -23.1% | nt | nt | -21.1% | nt
CNC(=O)CSCc1cnn(-c2ccccc2)c1-n1cccc1 | -16.7% | 6.6% | -0.6% | 5.8% | -9.0
CCCCN(C=O)c1c(CC)nc2c(OCCC)cccn12 | ? | 17.5% | 22.6% | -55.5% | 34.2
CC(=O)c1cc(CN2CCC(n3nccc3NC(=O)c3ccccc3)CC2)cs1 | -6.8% | -0.9% | -3.0% | 0.8% | -0.3
CCNc1nc(Oc2ccc(C#N)cc2)cc(C(F)(F)F)n1 | ? | -10.9% | -14.3% | -4.4% | -57.5*
Cc1cc(-c2ccc(N=Nc3c(S(=O)(=O)O)cc4cc(S(=O)(=O)O)cc(N)c4c3O)c(C)c2)ccc1N=Nc1c(S(=O)(=O)O)cc2cc(S(=O)(=O)O)cc(N)c2c1O | 9.44µM* | nt | nt | 9.44µM* | nt
